# Measured values as given in ChEMBL document CHEMBL3433997, “St. Jude Leishmania screening dataset” (2016).
# Columns and labels:
# Assay type in all cases: functional
# [1] = molecular target: Solute carrier family 2, facilitated glucose transporter member 1 (Homo sapiens) (UniProt P11166); test: ST_JUDE_LEISH: Cytotoxicity at 2uM final concentration against transgenic Leishmania Mexicana promastigotes LmGLUT1 that are glucose transport deficient and complemented with the human glucose transporter GLUT1. Activity is measured by DNA content using SYBR green in vitro
# Chain of Solute carrier family 2, facilitated glucose transporter member 1 (Homo sapiens) (P11166 whole entry): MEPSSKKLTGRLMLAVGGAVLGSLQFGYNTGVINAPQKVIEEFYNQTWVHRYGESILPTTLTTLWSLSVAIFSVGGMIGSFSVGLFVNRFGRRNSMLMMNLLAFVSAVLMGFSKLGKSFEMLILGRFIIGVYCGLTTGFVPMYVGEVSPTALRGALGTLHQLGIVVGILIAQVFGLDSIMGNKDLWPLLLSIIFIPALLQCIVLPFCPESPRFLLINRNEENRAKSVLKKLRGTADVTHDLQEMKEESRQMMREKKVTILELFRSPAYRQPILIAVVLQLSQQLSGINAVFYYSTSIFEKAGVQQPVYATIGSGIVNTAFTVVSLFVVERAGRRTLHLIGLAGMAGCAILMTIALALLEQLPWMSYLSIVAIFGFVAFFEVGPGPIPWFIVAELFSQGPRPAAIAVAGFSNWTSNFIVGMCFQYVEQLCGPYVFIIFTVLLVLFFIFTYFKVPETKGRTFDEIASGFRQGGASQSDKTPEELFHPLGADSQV
# [2] = molecular target: Hexose transporter 1 (Plasmodium falciparum) (UniProt O97467); test: ST_JUDE_LEISH: Cytotoxicity at 2uM final concentration against transgenic Leishmania Mexicana promastigotes LmPfHT that are glucose transport deficient and complemented with the Plasmodium falciparum hexose transporter. Activity is measured by DNA content using SYBR green in vitro
# [3] = molecular target: Glucose transporter (Leishmania mexicana) (UniProt O61059); test: ST_JUDE_LEISH: Cytotoxicity at 2uM final concentration against transgenic Leishmania Mexicana promastigotes LmGT2 that are glucose transport deficient and complemented with the L. Mexicana glucose transporter 2. Activity is measured by DNA content using SYBR green in vitro
Structure (SMILES),inhibition [1] [%],inhibition [2] [%],inhibition [3] [%]
CN(C)CCCNCc1ccc(-c2ccc(F)c(Cl)c2)o1,-0.74,0.82,-0.76
Cc1cccc2nc(-c3cccc(-c4ccc(NC(=O)c5cnn6cccnc56)cc4)c3)[nH]c12,11.4,9.77,7.27
Clc1ncnc2ncn(Cc3cccc(Br)c3)c12,15.3,10.7,10.8
CC(C)CNCc1ccc(-c2ccc(CNC3CCN(Cc4ccccc4)CC3)cc2)cc1,0.98,4.82,5.31
O=C(NCC1CCC1)c1cnc(Nc2cccc(Cl)c2)nc1N1CCC1,14.5,12.8,12.4
O=C(C=Cc1ccc(F)cc1)N1CCN(S(=O)(=O)c2ccc(Cl)cc2)CC1,0.4,-1.62,4.67
CCC(C)NCCC(c1ccccc1)c1ccccc1O (stereo not drawn),5.11,4.69,4.41
CC(Cc1ccc(CN(CC(N)=O)Cc2ccc(CC(C)NCCc3cccc(Cl)c3)cc2)cc1)NCCc1cccc(Cl)c1 (stereo not drawn),3.67,-0.2,7.2
O=c1cc(N2CCNCC2)c(Cl)nn1Cc1ccc(NS(=O)(=O)c2ccc(Oc3ccccc3)cc2)cc1,1.25,3.7,1.23
NC(=O)c1cc2nc(NC3CCC3)nc(Nc3cccc4[nH]ncc34)c2[nH]1,-0.69,-0.16,-1.17
CC(C)c1ccc(NC(=O)NC2CCN(CCCCCNC(=O)/C=C/c3ccc(Cl)c(Cl)c3)CC2)cc1,-0.71,-0.91,-0.17
O=C(Nc1ccc(-c2csc(-c3nc4ccccc4[nH]3)c2)cc1)Nc1ccsc1,1.71,0.76,0.44
CCCCCCc1cc(OC)c(OC)cc1C(C)Nc1ccnc2cc(Cl)ccc12 (stereo not drawn),8.21,5.09,0.14
Cc1ccc(NC(=O)c2ccc3ncccc3c2)cc1OC1CCN(CCC(C)C)CC1,3.07,2.35,4.09
Cc1nc(-c2ccc(-c3ccc(C(=O)Nc4ccc(I)c(OCCN5CCCC5)c4)cc3)c(C)c2)no1,3.85,3.48,1.38
CCCCCCNC(=O)C1Cc2c([nH]c3ccc(C)cc23)C2(CCN(CCc3ccccc3)CC2)N1 (stereo not drawn),0.36,1.61,3.44
OC(c1ccc(Cl)cc1)(c1ccc(Cl)cc1)C(c1ccc(Cl)cc1)n1ccnc1 (stereo not drawn),8.37,4.21,2.69
Cc1cccc2nc(-c3ccc(-c4ccc(NC(=O)C(C)CN5CCN(C)CC5)cc4)s3)[nH]c12 (stereo not drawn),3.39,3.1,2.29

Structure (SMILES),inhibition [1] [%],inhibition [2] [%],inhibition [3] [%]
Cc1ccc2[nH]c3c(c2c1)CC(C(=O)NCCC(C)C)NC31CCN(Cc2ccccc2)CC1 (stereo not drawn),0.11,-3.4,0.79
CC(C)c1ccc(NC(=O)c2ccc(NCCCN(C)Cc3ccccc3)c([N+](=O)[O-])c2)cc1,0.47,-1.98,-0.53
O=C(Nc1ccc(Oc2ccccc2)cc1)N(CCN1CCCC1)Cc1ccc(-c2ccc(CN3CCNCC3)cc2)cc1,0.02,1.54,0.38
COc1ccc2ncc(F)c([C@H](O)CN3CCC(NCc4ccc5c(c4)NC(=O)CS5)CC3)c2c1,-1.54,-0.25,-1.73
CCN(CC)CCCCNc1cc(-c2[nH]c(-c3c(Cl)cccc3Cl)nc2-c2ccc3cc(OC)ccc3c2)ccn1,0.05,-1.62,-0.83
O=C(COc1ccc(Cl)c(Cl)c1)NCCCCCN1CCCN(C(=O)Nc2cc(Cl)cc(Cl)c2)CC1,5.88,-0.58,6.4
CCSc1ccccc1COc1c(C)nc(N)nc1N,6.84,6.09,2.41
C=C(C)C1CC=C(CN2CCC(N3CCc4cc(NC(=O)c5cc(C)on5)ccc43)C2)CC1 (stereo not drawn),2.54,4.39,4
CN1CCN(CCCN(Cc2csc(-c3ccc(CNCc4ccccc4)cc3)n2)C(=O)Nc2cccc(Cl)c2)CC1,1.91,-0.25,2.48
COc1ccc2c(NN=Cc3cccc(F)c3)ccnc2c1,2.99,2.22,4.14
CCN(CC)CCN(Cc1ccc(-c2ccc(C(F)(F)F)cc2)cc1)C(=O)Cn1cc(Cc2cnn(C)c2)c(=O)n2nc(-c3ccccc3)cc12,4.45,4.37,4.16
COc1cc(NC(=O)Nc2cc(C)nc3ccccc23)cc(OC)c1,0.54,0.94,2.05
COc1ccc(Nc2nccc(N3CCC(NC(=O)Nc4cccc(OC)c4)C3)n2)cc1 (stereo not drawn),0.29,0.74,0.51
Cc1cc(N)ncc1-c1ccc(NC(=O)Nc2cc(C(F)(F)F)ccc2F)cc1,2.41,2.25,1.43
CCCCCc1cc(OC(C)=O)c2c(c1)OC(C)(C)C=C2C1=CCN(Cc2ccccc2)CC1,1.74,1.45,-1.92
CC(C)(C)c1ccc(C(=O)Nc2cccc(Nc3c(C(=O)NCc4cccc(C(F)(F)F)c4)cnc4c(O)cccc34)c2)cc1,10.1,8.9,9.37
CCC(NCc1ccc(-c2cncc(C(=O)NCC(C)C)c2)cc1)c1ccccc1 (stereo not drawn),7.89,7.18,8.76
CC1(C)NC(N)=NC(=N)N1OCOc1ccc(Cl)cc1,3.62,1.85,4.23
